# PubChem BioAssay (EPA / NIEHS)
# Where “and” joins values, the source holds several entries; their conditions need not be identical. Identical values can stand only once. Where a structure was tested more than once in an assay, its records may differ in their call. Calls of active or inactive are those of the source. Rule for the calls: active = hit-call score of the fitted dose curve at least 0.9, where 1 is the maximum; inactive = score below 0.9.
# Assays:
# [1] = read-out: Interleukin-8 (IL8), CXCL8 (gene 3576); assay: BSK_KF3CT_IL8: BioMAP Diversity Plus: KF3CT Assay for Interleukin-8 (IL8) Biomarker Activity (AID 2284254); conditions: primary human keratinocytes with fibroblasts
# Method in brief: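 Human keratinocyte/foreskin fibroblast co-culture dosed 24 h; IL-8 measured by ELISA relative to DMSO. Parallel cultures stained with SRB for total protein to flag cytotoxicity.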
# [2] = read-out: Macrophage Inflammatory Protein-1 Alpha (MIP1a), CCL3 (gene 6348); assay: BSK_IMphg_MIP1a: BioMAP Diversity Plus: IMphg Assay for Macrophage Inflammatory Protein-1 Alpha (MIP1a) Biomarker Activity (AID 2284255); conditions: primary human endothelial cells with macrophages
# Method in brief: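 Co-culture of human venular endothelial cells and macrophages exposed to compounds for 24 h; MIP-1a measured by ELISA relative to DMSO. Cytotoxicity assessed in parallel cultures by sulforhodamine B total-protein staining at 560 nm.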
# [3] = read-out: Plasminogen activator inhibitor-1 (PAI1), SERPINE1 (gene 5054); assay: BSK_MyoF_PAI1: BioMAP Diversity Plus: MyoF Assay for Plasminogen activator inhibitor-1 (PAI1) Biomarker Activity (AID 2284256); conditions: primary human lung fibroblasts;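 for outcome: PAI-1 read 24 h after compound addition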
# Method in brief: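 Primary human lung fibroblasts treated with chemical for 24 h; PAI-1 levels quantified by ELISA relative to DMSO. Cytotoxicity was assessed in parallel cultures by SRB total-protein staining (0.1% SRB after 10% TCA fixation, 560 nm).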
# CD69, CD69 (gene 969) = assay: BSK_IMphg_CD69: BioMAP Diversity Plus: IMphg Assay for CD69 Biomarker Activity (AID 2284257); conditions: primary human endothelial cells with macrophages
# Method in brief: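 Human venular endothelial cells co-cultured with macrophages; CD69 quantified by ELISA 24 h after compound addition. Activity fitted in the positive direction relative to DMSO baseline; cytotoxicity tracked in parallel cultures via SRB total-protein staining.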
# [4] = read-out: Eotaxin 3, CCL26 (gene 10344); assay: BSK_BF4T_Eotaxin3: BioMAP Diversity Plus: BF4T Assay for Eotaxin 3 Biomarker Activity (AID 2284258); conditions: primary human bronchial epithelial cells with fibroblasts
# Method in brief: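 Co-culture of human bronchial epithelial cells and dermal fibroblasts, exposed to chemicals for 24 h versus DMSO. Eotaxin-3 quantified by ELISA; cytotoxicity checked in parallel cultures by sulforhodamine B total-protein staining.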
# [5] = read-out: Monocyte Chemoattractant Protein-1 (MCP1), CCL2 (gene 6347); assay: BSK_BF4T_MCP1: BioMAP Diversity Plus: BF4T Assay for Monocyte Chemoattractant Protein-1 (MCP1) Biomarker Activity (AID 2284259); conditions: primary human bronchial epithelial cells with fibroblasts
# Method in brief: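 Co-culture of bronchial epithelial cells and dermal fibroblasts dosed with chemical; MCP-1 measured by ELISA 24 h later. Activity fitted in positive direction versus DMSO; cytotoxicity checked by SRB staining in parallel cultures.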
# [6] = read-out: Intercellular Adhesion Molecule 1 (ICAM1), ICAM1 (gene 3383); assay: BSK_BF4T_ICAM1: BioMAP Diversity Plus: BF4T Assay for Intercellular Adhesion Molecule 1 (ICAM1) Biomarker Activity (AID 2284260); conditions: primary human bronchial epithelial cells with fibroblasts
# Method in brief: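 Co-culture of human bronchial epithelial cells and dermal fibroblasts exposed 24 h to chemical; cell-surface ICAM-1 quantified by ELISA. Parallel SRB total-protein staining assessed cytotoxicity; activity fitted relative to DMSO.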
# [7] = read-out: Interleukin-8 (IL8), CXCL8 (gene 3576); assay: BSK_MyoF_IL8: BioMAP Diversity Plus: MyoF Assay for Interleukin-8 (IL8) Biomarker Activity (AID 2284261); conditions: primary human lung fibroblasts
# Method in brief: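 Human lung fibroblast (MyoF system) cultures dosed for 24 h, then IL-8 measured by ELISA. Response taken relative to DMSO; parallel SRB total-protein staining for cytotoxicity.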
# CD90, THY1 (gene 7070) = assay: BSK_BF4T_CD90: BioMAP Diversity Plus: BF4T Assay for CD90 Biomarker Activity (AID 2284262); conditions: primary human bronchial epithelial cells with fibroblasts
# Method in brief: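 Co-culture of human bronchial epithelial cells and dermal fibroblasts, 24 h compound exposure. Cell-surface CD90 measured by ELISA relative to DMSO; parallel SRB total-protein staining for cytotoxicity.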
# [8] = read-out: Interleukin-8 (IL8), CXCL8 (gene 3576); assay: BSK_BF4T_IL8: BioMAP Diversity Plus: BF4T Assay for Interleukin-8 (IL8) Biomarker Activity (AID 2284263); conditions: primary human bronchial epithelial cells with fibroblasts
# Method in brief: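 Human bronchial epithelial cells with dermal fibroblasts co-culture; IL-8 measured by ELISA 24 hours after dosing, fitted vs DMSO. Cytotoxicity tracked in parallel cultures by SRB total-protein staining.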
# [9] = read-out: Interleukin-1 alpha (IL1a), IL1A (gene 3552); assay: BSK_BF4T_IL1a: BioMAP Diversity Plus: BF4T Assay for Interleukin-1 alpha (IL1a) Biomarker Activity (AID 2284264); conditions: primary human bronchial epithelial cells with fibroblasts
# Method in brief: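 Human bronchial epithelial cells co-cultured with dermal fibroblasts, dosed and read at 24 h. Secreted/surface IL-1α quantified by ELISA; gain-of-signal fitted relative to DMSO baseline. Parallel SRB total-protein staining tracked cytotoxicity.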
# Decorin, DCN (gene 1634) = assay: BSK_MyoF_Decorin: BioMAP Diversity Plus: MyoF Assay for Decorin Biomarker Activity (AID 2284265); conditions: primary human lung fibroblasts
# Method in brief: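 Human lung fibroblast cultures were dosed for 24 h, and decorin was then measured by ELISA. Parallel cultures were stained with sulforhodamine B for total protein as a cytotoxicity check. Gain of signal was fitted relative to DMSO.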
# KRT18 (gene 3875) = assay: BSK_BF4T_Keratin818: BioMAP Diversity Plus: BF4T Assay for Keratin 818 Biomarker Activity (AID 2284266); conditions: primary human bronchial epithelial cells with fibroblasts
# Method in brief: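 Co-culture of human bronchial epithelial cells and dermal fibroblasts, chemical exposure 24 h. Keratin 8/18 measured by ELISA; positive-direction fit vs DMSO. SRB total protein run in parallel cultures for cytotoxicity.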
# [10] = BSK_MyoF_SRB: Viability Assessment in the BioMAP Diversity Plus: MyoF Assay (AID 2284267); conditions: primary human lung fibroblasts;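 note: total protein by SRB absorbance in parallel cultures as cytotoxicity measure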
# Method in brief: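 Human lung fibroblasts dosed with chemical and assessed 24 h later for overt cytotoxicity in parallel cultures. Total protein quantified by sulforhodamine B staining (0.1% SRB after 10% TCA fixation), read at 560 nm, analysed in positive direction versus DMSO baseline.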
# [11] = read-out: Matrix Metallopeptidase 1 (MMP1), MMP1 (gene 4312); assay: BSK_MyoF_MMP1: BioMAP Diversity Plus: MyoF Assay for Matrix Metallopeptidase 1 (MMP1) Biomarker Activity (AID 2284268); conditions: primary human lung fibroblasts
# Method in brief: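 Human lung fibroblast primary cells; MMP1 measured by ELISA 24 h after dosing, fitted in the positive direction relative to DMSO. Parallel SRB staining (0.1%, after 10% TCA fixation, 560 nm) assesses overt cytotoxicity.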
# [12] = read-out: TIMP metallopeptidase inhibitor 1 (TIMP1), TIMP1 (gene 7076); assay: BSK_MyoF_TIMP1: BioMAP Diversity Plus: MyoF Assay for TIMP metallopeptidase inhibitor 1 (TIMP1) Biomarker Activity (AID 2284269); conditions: primary human lung fibroblasts
# Method in brief: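 ELISA quantified TIMP-1 levels after 24 h dosing of primary human lung fibroblasts, with DMSO as baseline. Parallel SRB total protein staining (0.1% SRB after TCA fixation, 560 nm) flagged overt cytotoxicity.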
# [13] = read-out: Matrix Metallopeptidase 1 (MMP1), MMP1 (gene 4312); assay: BSK_BF4T_MMP1: BioMAP Diversity Plus: BF4T Assay for Matrix Metallopeptidase 1 (MMP1) Biomarker Activity (AID 2284270); conditions: primary human bronchial epithelial cells with fibroblasts
# Method in brief: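 Co-culture of human bronchial epithelial cells and dermal fibroblasts; MMP-1 levels measured by ELISA 24 hours after chemical dosing, relative to DMSO. Cytotoxicity checked in parallel cultures by SRB total-protein staining.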
# [14] = read-out: Matrix Metallopeptidase 3 (MMP3), MMP3 (gene 4314); assay: BSK_BF4T_MMP3: BioMAP Diversity Plus: BF4T Assay for Matrix Metallopeptidase 3 (MMP3) Biomarker Activity (AID 2284271); conditions: primary human bronchial epithelial cells with fibroblasts
# Method in brief: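 Co-culture of human bronchial epithelial cells and dermal fibroblasts dosed 24 h; MMP-3 measured by ELISA, positive-direction fit versus DMSO. Cytotoxicity tracked by SRB total-protein staining (560 nm) in parallel cultures.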
# [15] = read-out: Tissue plasminogen activator (tPA), PLAT (gene 5327); assay: BSK_BF4T_tPA: BioMAP Diversity Plus: BF4T Assay for Tissue plasminogen activator (tPA) Biomarker Activity (AID 2284272); conditions: primary human bronchial epithelial cells with fibroblasts
# Method in brief: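 tPA level quantified by ELISA at 24 h post-treatment in bronchial epithelial/dermal fibroblast co-cultures, gain of signal scored against DMSO baseline. Parallel cultures stained with 0.1% SRB (560 nm) to flag overt cytotoxicity.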
compound,measurement,setting,value
O=C(O)C(F)(F)C(F)(F)C(F)(F)C(F)(F)C(F)(F)C(F)(F)C(F)(F)C(F)(F)C(F)(F)C(F)(F)C(F)(F)C(F)(F)F,outcome,[1],inactive
same,outcome,[2],inactive
same,outcome,[3],inactive
same,outcome,"CD69, CD69 (gene 969)",inactive
same,outcome,[4],inactive
same,outcome,[5],inactive
same,outcome,[6],inactive
same,outcome,[7],inactive
same,outcome,"CD90, THY1 (gene 7070)",inactive
same,outcome,[8],inactive
same,outcome,[9],inactive
same,outcome,"Decorin, DCN (gene 1634)",inactive
same,outcome,KRT18 (gene 3875),inactive
same,outcome,[10],inactive
same,outcome,[11],inactive
same,outcome,[12],inactive
same,outcome,[13],inactive
same,outcome,[14],inactive
same,outcome,[15],inactive
FC(F)(F)C(F)(F)C(F)(F)C(F)(F)C(F)(F)C(F)(F)CC1CO1 (configuration not stated),outcome,[1],inactive
same,outcome,[2],inactive
same,outcome,[3],inactive
same,outcome,"CD69, CD69 (gene 969)",inactive
same,outcome,[4],inactive
same,outcome,[5],inactive
same,outcome,[7],inactive
same,outcome,"CD90, THY1 (gene 7070)",inactive
same,outcome,[8],inactive
same,outcome,[9],inactive
same,outcome,"Decorin, DCN (gene 1634)",inactive
same,outcome,KRT18 (gene 3875),inactive
same,outcome,[10],inactive
same,outcome,[11],inactive
same,outcome,[12],inactive
same,outcome,[13],inactive
same,outcome,[14],inactive
same,outcome,[15],inactive
CCCCC(CC)COP(=O)(O)OCC(CC)CCCC (configuration not stated),outcome,[1],inactive
OCCCC(F)(F)C(F)(F)C(F)(F)C(F)(F)C(F)(F)C(F)(F)C(F)(F)F,AC50,[1],49.3 µM (active) and 46.4 µM (active)
same,AC50,[2],37.5 µM (active)
same,outcome,[2],inactive
same,AC50,[3],51.2 µM (active) and 52.2 µM (active)
same,AC50,"CD69, CD69 (gene 969)",50 µM (active)
same,outcome,"CD69, CD69 (gene 969)",inactive
same,AC50,[4],52.3 µM (active)
same,outcome,[4],inactive
same,AC50,[5],38.4 µM (active) and 43.2 µM (active)
same,AC50,[7],58.5 µM (active)
same,outcome,[7],inactive
same,AC50,"CD90, THY1 (gene 7070)",30 µM (active) and 21.3 µM (active)
same,AC50,[8],40.5 µM (active) and 45.3 µM (active)
same,AC50,[9],51.6 µM (active) and 55.4 µM (active)
same,AC50,"Decorin, DCN (gene 1634)",51.2 µM (active) and 52.2 µM (active)
same,AC50,KRT18 (gene 3875),23.7 µM (active) and 47.1 µM (active)
same,AC50,[10],44.8 µM (active) and 56.2 µM (active)
same,AC50,[11],48 µM (active)
same,outcome,[11],inactive
same,AC50,[12],54.9 µM (active) and 47.5 µM (active)
same,AC50,[13],46.8 µM (active)
same,outcome,[13],inactive
same,AC50,[14],57.5 µM (active) and 32.4 µM (active)
same,AC50,[15],56.6 µM (active) and 47.7 µM (active)
